# An excerpt weighted towards active compounds, which were near 4% of everything screened.
# esBAF inh: SWI/SNF esBAF complex inhibition; mouse ES cells, Bmi1-luciferase knock-in reporter, 24 h; 100% = twice the neutral-well signal; reporter increase, % at 12.5 µM; actives 2% (n = 350,000); AID 602393; in the data active = activation above about 40%;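 also: 0% = median of the plate's neutral control wells and 100% = double that signal; a rise in the Bmi1 reporter signal indicates esBAF inhibition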
# LMP1 NFkB inh: reduces LMP1-driven NF-kappaB luciferase signal; actives 0.69% (n = 350,000); LMP1-induced NF-kappaB luciferase reporter cells, luminescence; inhibition, % at 12.5 µM; AID 504558; in the data active = inhibition above about 41%;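 also: 0% = neutral control wells and 100% = reference inhibitor control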
# C2C12 statin: suppressors of simvastatin-induced myotoxicity in C2C12 myotubes; actives 0.78% (n = 330,000); ATP luminescence, 48 h; scaled: DMSO 0, geranylgeraniol control 100; rescue of ATP level, % at 7.49 µM;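 active = mean ATP rescue above about 67%, or every replicate alone reaching that limit, limit read from the data, passing the limit was not always enough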;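 also: myotubes were challenged with 10 µM simvastatin during compound exposure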
# TRPM1 prom inh: inhibitors of MITF-driven TRPM1 promoter in melanoma cells | SK-MEL-5 TRPM1 promoter luciferase, 24 h | inhibition, % at 12.5 µM | actives 0.83% (n = 330,000);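 active = mean inhibition across replicates of 60% or more, whatever share of single replicates reaches that level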
# Wnt bcat act: activators of Wnt/beta-catenin signaling; activation, % at 9.35 µM; Wnt/beta-catenin reporter cell assay, activator, plate reader; AID 743398; actives 1.2% (n = 300,000); in the data active = activation above about 30%, passing the limit was not always enough;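 also: 0% = neutral control wells and 100% = positive control wells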
# MITF TRPM1 HTS: activators of MITF-driven TRPM1 promoter activity in SK-MEL-5 cells; SK-MEL-5 TRPM1-promoter luciferase, 24 h; % of positive control, neutral wells = 0; activation, % at 12.5 µM; actives 0.75% (n = 300,000);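 active = mean activation of at least 80% with every replicate also reaching 80%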;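 also: 0% = neutral control wells and 100% = parthenolide positive control wells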
# The depositor's hits bear a star; ? = inconclusive; · = no result given.
SMILES,esBAF inh,LMP1 NFkB inh,C2C12 statin,TRPM1 prom inh,Wnt bcat act,MITF TRPM1 HTS
COc1ccc2cc(C(=O)NCCc3ccccc3)[nH]c2c1,42.8*,2.5,1.3,-81.1,13.3,?
COc1ccc(-c2nc3cc(NC(=S)NC(=O)Cc4ccccc4)ccc3o2)cc1,·,-39.1,·,-93.8,·,96.9*
O=C(NCC(=O)N(Cc1ccccc1)C(C(=O)NC1CCCCC1)c1ccco1)c1ccco1 (stereo unspecified),5.9,-4.2,109.6*,4.3,·,-4.3
O=C(Nc1nc2c(s1)CCCC2)c1ccc2ncsc2c1,-8.5,-20.4,6.0,·,41.6*,·
CC(=O)c1sc2nc(-c3cccs3)ccc2c1N,65.0*,-51.1,8.9,-12.0,·,·
COc1ccccc1C(=O)Nc1c[nH]c(=O)[nH]c1=O,5.6,52.5*,24.4,-0.3,1.2,-0.4
CC#CC(=O)N1CCCC(Cc2cccc(OC)c2)(C(=O)OCC)C1 (stereo unspecified),58.8*,-19.7,1.2,-50.6,27.1,50.9
O=C(Cc1ccc(-c2ccccc2)cc1)Nc1ccccc1,20.9,-2.1,2.6,-28.8,0.4,28.6
O=C(NC1CCCC1)c1cc(-c2ccc(F)cc2)on1,29.9,0.2,-28.7,-47.7,-2.0,62.1
Cc1ccc(Cn2c(=O)c3c(nc4n3CCCN4Cc3ccccc3)n(C)c2=O)cc1,-1.3,-5.2,14.4,10.2,-3.9,-6.4
COc1cccc(C(=O)Nc2cccc(-c3ccc(N4CCOCC4)nn3)c2)c1,66.6*,-6.8,-31.5,-143.2,22.4,136.9*
CC(C)(C)c1ccc(/C=N/n2cnnc2)cc1,·,-4.4,·,5.5,-0.5,-4.7
O=S(=O)(/N=C(/NC(=S)Nc1ccccc1)c1ccccc1)c1ccc(Cl)cc1,68.4*,-21.3,-42.3,-113.1,-0.6,111.8*
O=C(NN/C(=N/S(=O)(=O)c1ccc(Cl)cc1)c1ccccc1)c1cccc(Cl)c1,36.4,-11.6,0.3,-39.2,33.0*,42.7
CCCN1C=CC(=C2C(=O)c3ccccc3C2=O)C=C1,-83.1,86.7*,-63.8,104.7*,·,-104.2
CCCC(=O)N1CCCC1(C)C(=O)NCc1ccc(F)cc1Cl (stereo unspecified),-2.1,·,9.8,·,-0.6,·
CC1(C)C2CC=C(/C=N/NC(=S)Nc3cccnc3)C1C2 (stereo unspecified),·,1.3,·,9.5,-1.1,-10.3
COc1cccc(-c2nnc(-c3ccc(C(F)(F)F)cc3)o2)c1,54.9*,-50.1,2.9,-61.3,22.3,·
Cc1nonc1C(=O)N/N=C/c1ccccc1,22.6,3.1,-2.3,-5.6,0.5,3.9
Cc1cc(NC(=O)c2ccc(-c3ccccc3[N+](=O)[O-])o2)no1,57.0*,0.0,0.1,·,-2.7,·
COc1cccc(OC)c1C(=O)NC(=O)Nc1c(F)cc(F)cc1F,·,1.9,·,1.3,-0.2,·
CNc1nc(Cl)nc(Nc2ccccc2)n1,·,-10.8,·,-6.7,8.2,8.4
C[C@@H]1CN([C@@H](C)CO)C(=O)c2cc(C#CC3CC3)cnc2O[C@@H]1CN(C)C(=O)CC1CC1,0.4,·,-8.8,·,·,·
Clc1ccc(-c2ncc3ccccn23)cc1,·,-20.2,·,-61.0,7.8,57.0
Cc1nn(-c2ccccc2)c2sc(C(=O)NNC(=O)COc3cccc4ccccc34)cc12,0.7,-15.6,-2.2,8.2,·,-6.6
SMILES,esBAF inh,LMP1 NFkB inh,C2C12 statin,TRPM1 prom inh,Wnt bcat act,MITF TRPM1 HTS
COc1ccccc1-c1cnc2c(c1)C(=O)N([C@H](C)CO)C[C@@H](C)[C@@H](CN(C)Cc1cccnc1)O2,-1.0,·,8.3,·,·,·
O=[N+]([O-])c1ccccc1OCc1nc(-c2cccs2)no1,·,-50.2,·,-118.7,8.4,119.0*
NC(=O)[C@@H]1CCCN1C(=O)c1cc(COc2ccc3c(c2)CCCC3)on1,·,-13.1,·,-26.7,13.5,18.5
Cc1[nH]n(C(N)=S)c(=O)c1N=Nc1ccc(Br)cc1,34.7,-16.1,2.0,-37.4,40.3*,41.1
COc1ccc(OC)c(S(=O)(=O)NCc2cccnc2)c1,8.9,-7.5,125.6*,8.5,·,-6.4
Cc1ccnc(NS(=O)(=O)c2ccc(NS(=O)(=O)c3ccc(Br)cc3)cc2)n1,1.9,-3.6,33.1,-16.6,-3.1,7.1
COc1ccc(C(=O)Cc2ccc(OC)c(OC)c2)cc1,41.8*,1.8,9.1,-40.5,20.6,44.3

# Bioassay records as filed in PubChem BioAssay.
